VP16 counter: VP16 counterscreen qHTS for inhibitors of ROR gamma transcriptional activity | Potency, µM (highest dose often 53.6 µM), inactives show top-dose activity, negative = inhibition, hits mostly inhibitors | Drosophila S2 Gal4-VP16 UAS-luciferase, luminescence, 20 h | 3.5% of 310,000 active;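 further: Gal4-VP16 expression switched on by copper sulfate through the metallothionein promoter; potency means the concentration at half of the fitted maximal effect; nearly all actives have a fitted effect of over 50% in size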
Coupling enz: qHTS Assay for Inhibitors of Fructose-1,6-bisphosphate Aldolase from Giardia Lamblia: Coupling assay counterscreen; 0.67% of 290,000 active; coupling enzyme system counterscreen, AmpLite Red fluorescence; activity change, negative = inhibition, % at 58.2 µM, hits read low; in the data active means activity change below about -30%
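Counterscreen lacking aldolase: glyceraldehyde-3-phosphate coupling-enzyme reagent preincubated 10 min at RT with compound (at 57.5 uM final), then substrate/coupling system with AmpLite Red added; fluorescence read at 525/598 nm after 20 min RT.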
TSHR antag: Antagonists of the Thyroid Stimulating Hormone Receptor: HTS campaign | TSHR-expressing cells, TSH-stimulated cAMP HTRF, 2 h; stronger effect = lower value | activity change, negative = inhibition, % at 11.5 µM | 0.2% of 330,000 active | AID 504810, 2011;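 active means activity change below a set negative limit, meaning inhibition stronger than a set level, cut at about -70% in these data; inconclusive means activity change between two set negative limits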
Target sequence (P16473 whole entry, looked up): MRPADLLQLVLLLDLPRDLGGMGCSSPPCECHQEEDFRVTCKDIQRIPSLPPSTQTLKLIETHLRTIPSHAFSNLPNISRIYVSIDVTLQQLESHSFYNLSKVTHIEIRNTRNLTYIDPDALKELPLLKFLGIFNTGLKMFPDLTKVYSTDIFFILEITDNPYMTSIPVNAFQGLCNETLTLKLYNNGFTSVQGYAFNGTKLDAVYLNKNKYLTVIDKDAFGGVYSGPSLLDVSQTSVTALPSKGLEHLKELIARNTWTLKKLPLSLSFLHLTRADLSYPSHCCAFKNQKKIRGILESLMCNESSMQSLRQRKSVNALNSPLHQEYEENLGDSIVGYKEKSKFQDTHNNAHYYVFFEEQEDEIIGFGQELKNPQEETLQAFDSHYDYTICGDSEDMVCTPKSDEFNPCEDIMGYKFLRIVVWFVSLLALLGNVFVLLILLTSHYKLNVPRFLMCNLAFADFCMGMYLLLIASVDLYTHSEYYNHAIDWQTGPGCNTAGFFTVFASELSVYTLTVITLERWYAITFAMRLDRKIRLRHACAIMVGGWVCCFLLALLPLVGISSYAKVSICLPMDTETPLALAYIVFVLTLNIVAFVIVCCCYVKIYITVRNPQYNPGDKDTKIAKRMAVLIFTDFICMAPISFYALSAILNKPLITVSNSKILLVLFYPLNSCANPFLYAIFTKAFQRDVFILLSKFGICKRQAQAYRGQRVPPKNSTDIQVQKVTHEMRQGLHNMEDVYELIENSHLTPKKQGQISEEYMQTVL
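Competitive HTRF cAMP read-out (cryptate anti-cAMP antibody, cAMP-d2; 30 min, room temperature) in freshly harvested TSHR cells. Compounds added before TSH at EC80 (4nM final), followed by 2 hours' incubation at 37 deg C.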
RORgamma inh: qHTS for inhibitors of ROR gamma transcriptional activity. Drosophila S2 Gal4-RORgamma UAS-luciferase reporter, 20 h. Potency, µM (top dose mostly 53.6 µM), without a hit: at the highest dose activity change, negative = inhibition, usual class: inhibitors. 5.4% of 310,000 active. AID 2551, 2010; further: potency means the concentration at half of the fitted maximal effect; nearly all actives have a fitted effect of over 60% in size
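Compounds are pin-transferred onto Drosophila Schneider cells expressing a copper-inducible Gal4–ROR gamma transactivation domain fusion. After 1 hr, copper sulfate is added to 700 uM final; luciferase is read 20 hr later.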
ELG1 DNA repair: qHTS screen for small molecules that inhibit ELG1-dependent DNA repair in human embryonic kidney (HEK293T) cells expressing luciferase-tagged ELG1. HEK293T ELG1-luciferase reporter, luminescence, 16 h; DNA damage induced by 5-fluorouridine. Potency, µM (top dose mostly 46.1 µM), for inactives: top-dose activity change, negative = inhibition, actives largely listed as inhibitors. 2.3% of 330,000 active. AID 504467, 2011; further: potency means the concentration at half of the fitted maximal effect; nearly all actives have a fitted effect of over 55% in size
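Quantitative HTS, concentration-response format. 2,000 cells/well co-treated with 5-fluorouridine and compound, 16 hr in 5% CO2 at 37 °C; ONE-Glo luminescence read after 30 min.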
* hit, by the source's call; ? = inconclusive; . = no result shown; [ ] = another dose, or the depositor's remark. Most compounds without a hit are left out; they make up all but 8% or so of the library. Unless noted, the call rests on the fitted dose curve; in most records, active means well fitted curve in the direction sought with a large enough effect; inconclusive means small, poorly fitted or top-dose-only effect, or another doubt; inactive means no such curve, though single readings can be large; an effect the other way counts as inactive or inconclusive. On the % scale 0 is the no-effect control and ±100 the full control effect.

SMILES | VP16 counter | Coupling enz | TSHR antag | RORgamma inh | ELG1 DNA repair
O=C(Cc1ccc(Br)c2ccccc12)N/N=C/c1ccccn1 | -19% | 1 | -10 | 7.9µM* | 9.2µM*
CO/N=C/C=C1/N(C)c2ccccc2C1(C)C | -3% | -6 | 20 | -14% | 12%
FC(F)(F)c1ccccc1-c1nccc(NCc2ccccc2)n1 | 11% | -2 | . | 13% | .
COc1cc2nc(SCc3ccc(Cl)cc3Cl)n(Cc3cccs3)c(=N)c2cc1OC | 16µM* | -3 | 29 | ? | ?
Cc1ccc(-n2[nH]c(=O)c(-c3ccccn3)c2C)cc1 | 2.8µM* | 0 | -2 | 1.3µM* | ?
O=C(c1cccc(F)c1)N1CCC[C@@]2(CCN(c3ccccc3)C2)C1 | ? | -4 | . | ? | .
Cc1cc(C)n(-c2nc(SCC(=O)NCC3CCCO3)c3c4c(sc3n2)CCCC4)n1 (stereo unspecified) | -24% | -1 | 7 | ? | 10%
COC(=O)c1ccc(NC(=S)NCC2CC2)cc1 | ? | 0 | 1 | 11µM* | 3%
COCCCN=Cc1c(-c2ccccc2)[nH]n(-c2nc3ccccc3s2)c1=O | ? | -1 | 6 | 8.9µM* | -17%
S=c1[nH]nc(-c2ccc(Br)cc2)n1Cc1ccco1 | 2.5µM* | 0 | -12 | 1.4µM* | 11%
CCOc1cc(C2C(C#N)=C(N)OC(C)=C2C(C)=O)c(Br)c(Br)c1OC(C)C (stereo unspecified) | 13µM* | -15 | 1 | ? | -29%
Cc1ccc2c(Cl)cc(Cl)c(OCC(=O)Nc3cccc(S(=O)(=O)N(C)C)c3)c2n1 | 10µM* | 0 | -13 | 5µM* | -15%
O=c1c2ccccc2nc(N/N=C/c2ccc(O)cc2)n1O | -28% | -1 | 4 | 11µM* | ?
Cc1cccc(Cn2c(NCC(C)O)nc3c2c(=O)n(C)c(=O)n3C)c1 (stereo unspecified) | ? | 0 | 1 | -32% | 15µM*
COc1ccc(C(=O)NCCS(=O)(=O)N2CCc3ccccc3C2)cc1 | . | . | 24 | . | 0%
CC(=O)N1CCc2cc(S(=O)(=O)N3CCc4ccccc4C3)ccc21 | 1% | 3 | -7 | -2% | 13%
COc1ccc(Nc2nc(NCCN3CCOCC3)nc(Nc3ccc(OC)cc3)n2)cc1 | -3% | -2 | -9 | -20% | ?
Cc1ccccc1C1C(C#N)=C2N=C(N)c3c(sc4c3CCCCC4)N2C2=C1C(=O)CCC2 (stereo unspecified) | ? | 0 | -14 | 14µM* | ?
CCCN1C(=S)c2ccccc2C1c1ccccc1 (stereo unspecified) | -1% | 2 | -17 | 10µM* | ?
COc1ccccc1CNC(=S)NC1CCCCC1 | 10µM* | 0 | -5 | 2.2µM* | -14%
Cc1ccc2c(=O)c3cccc(CC(=O)O)c3oc2c1C | -6% | 13 | . | -11% | .
CC(C)NC(=O)C1CCN(C2CCN(C(=O)Cc3ccc4c(c3)OCO4)CC2)CC1 | -8% | -1 | -4 | -21% | 1%
Cc1ccc(C(C)NC(=O)c2ccncc2)c(C)c1 (stereo unspecified) | . | -1 | -14 | . | ?
COc1cccc(/C=C2\SC(=S)N(CCCC(=O)N3CCCC3)C2=O)c1 | -17% | 1 | -30 | 2.5µM* | -17%
CC(C)(C)C1CCC(C(=O)Nc2nccs2)CC1 (stereo unspecified) | 8.9µM* | 1 | -12 | 4.5µM* | ?
SMILES | VP16 counter | Coupling enz | TSHR antag | RORgamma inh | ELG1 DNA repair
COC(=O)c1sccc1NC(=S)Nc1ccc(F)cc1F | ? | 0 | -11 | 5.6µM* | 5%
COc1cc(NC(=O)Cn2nc(C(F)(F)F)c(Br)c2C)cc([N+](=O)[O-])c1 | 18µM* | -1 | -41 | ? | 18µM*
O=C(Nc1nccs1)C1CC=CC2CCN(Cc3ccc(Cl)c(Cl)c3)C(=O)C21 (stereo unspecified) | -3% | 12 | . | 0% | .
C=CCn1c(-c2ccc(OC)cc2)csc1=Nc1c(C)n(C)n(-c2ccccc2)c1=O | 1% | 9 | -14 | 30% | 21µM*
COc1cc(C(=O)NC(=S)N(C)Cc2ccccc2)cc(OC)c1OC | 3.5µM* | 7 | 4 | 0.56µM* | ?
COc1ccc(-c2n[nH]c(=S)n2-c2ccccc2C)cc1OC | ? | 1 | 5 | 11µM* | -2%
O=C(CSc1ccc(F)cc1)Nc1cccc(S(=O)(=O)N2CCOCC2)c1 | . | . | -6 | . | -14%
S=C(NCc1ccco1)N1CCN(c2nc(-c3ccccc3)cs2)CC1 | 1% | 3 | -12 | -21% | ?
O=C(N/N=C/c1cccc(OC(=O)N2CCOCC2)c1)c1cccs1 | 13µM* | -2 | 10 | ? | ?
O=C(O)CCCCCN1C(=O)/C(=C\c2cn(-c3ccccc3)nc2-c2cccs2)SC1=S | 1% | 8 | 5 | ? | 0%
CS(=O)(=O)C1=NSC2=NC(=O)/C(=C\c3ccc(-c4ccccc4)o3)C(=N)N21 | 5% | 2 | -31 | -1% | 15%
Cc1cc(C)c(C(=O)CN2C(=O)C(=O)N(C3CCCC3)C2=O)cc1C | . | . | -3 | . | ?
CCCc1nc(SC2CCCC2)c2c(=O)n(C)c(=O)n(C)c2n1 | 10% | -1 | 0 | -6% | -13%
COC(=O)CNC(c1ccccc1)c1cc(Br)ccc1NC(=O)CNC(=O)OCc1ccccc1 (stereo unspecified) | -16% | -1 | -9 | 36% | ?
NNC(=O)CSCc1ccc(Cl)cc1Cl | 9%[10 µM] | 0 | -11 | -16% | 6%
COc1ccc(/C=N/NC(=O)CCn2cnc(-c3ccccc3)c2-c2ccccc2)cc1OC | 13µM* | 4 | 4 | ? | ?
Cc1cnc(CNc2ccnc(-c3ccoc3)n2)cn1 | -11% | 4 | . | 25% | .
Fc1ccc(NC(=S)NN2CCOCC2)cc1Cl | ? | -1 | 5 | 2.8µM* | 6%
CCOC(=O)COc1ccc2c(c1)c(C(C)=O)c(C)n2-c1ccc(OC)cc1 | -13% | -1 | -10 | -6% | 0%
Cc1ccc(NC(=O)c2sc3ccccc3c2Cl)nc1 | ? | 2 | 12 | ? | ?
COc1cc2ccccc2cc1C(=O)Nc1nnc(-c2ccncc2)o1 | 10µM* | 3 | 7 | 7.1µM* | -13%

Source: PubChem
